PAX8 reporter: PAX8 transcriptional activity inhibition; AID 652154; 1.2% of 360,000 active; RMG-I TPO-luciferase reporter, SteadyGlo, 24 h; inhibition, % at 12.6 µM;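 active = mean replicate inhibition at least 60% with every replicate also reaching 60%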;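 note: luciferase light reporting Pax8 driven TPO promoter activity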
Ecoli rRNA inh: selective bacterial rRNA inhibition in E. coli; 1.6% of 350,000 active; GFP signal change (wild-type ribosome), % (no concentration beside the values); E. coli WT GFP vs humanized-ribosome RFP mutants, fluorescence, 24 h; hits give low values; DMSO median 0, no signal -100;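 active = significant combined selectivity score with lowered wild-type GFP, culture density cut under 30%, mutant RFP and density less affected; inactive = any of these conditions unmet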
PGC1a acetyl inh: PGC1a acetylation modulation, inhibitor mode; inhibition, % at 15.6 µM; 0.17% of 350,000 active; U2OS PGC1a acetylation, AlphaScreen anti-acetyl-lysine; with virally co-expressed GCN5 acetyltransferase; AID 651687;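 active = every replicate shows inhibition of at least 40%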
LGR2 antag: Drosophila LGR2 receptor signaling inhibition | HEK293 LGR2, CRE-luciferase, bursicon-stimulated, 4 h | inhibition, % at 9.99 µM | 0.35% of 380,000 active | AID 720647;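 active = drop in luminescence signal, shown as inhibition above about 50% in the replicate tests, limit read from the data, passing the limit was not always enough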;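 note: agonist challenge used bursicon conditioned medium at about half maximal strength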
SIRT5 inh: sirtuin-5 (human) deacylase inhibition | Purified SirT5, succinyl-peptide AMC, trypsin-coupled fluorescence | 1.1% of 330,000 active | inhibition, % at 15 µM; in the data active = inhibition above about 15%
Target sequence (Q9NXA8 whole entry, looked up): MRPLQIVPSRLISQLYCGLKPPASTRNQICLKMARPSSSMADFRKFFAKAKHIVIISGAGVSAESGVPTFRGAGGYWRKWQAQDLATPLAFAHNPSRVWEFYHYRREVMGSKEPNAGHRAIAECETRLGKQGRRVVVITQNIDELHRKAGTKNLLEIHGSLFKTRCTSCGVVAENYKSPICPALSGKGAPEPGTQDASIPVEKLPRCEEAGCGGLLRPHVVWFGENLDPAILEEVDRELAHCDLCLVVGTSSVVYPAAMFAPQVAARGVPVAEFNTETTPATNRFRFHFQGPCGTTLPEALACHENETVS
EWS-Fli inh: blocks EWS/Fli oncoprotein-driven transcription; 0.67% of 350,000 active; inhibition, % at 12.6 µM; A673 NR0B1-luciferase reporter, viability-normalised;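 active = mean inhibition of at least 50% after viability correction, with every replicate also passing that limit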;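 note: firefly luciferase signal divided by Alamar Blue viability fluorescence both relative to DMSO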
Numbers stand for hits; - = inactive; ? = inconclusive; . = no result given; ! = a repeat was not active. The list is not random: actives were taken first. Their share in the collection is about 3.4%.

SMILES | PAX8 reporter | Ecoli rRNA inh | PGC1a acetyl inh | LGR2 antag | SIRT5 inh | EWS-Fli inh
O=C(c1ccc2c(c1)OCO2)C1CCCN(Cc2cn[nH]c2-c2ccccc2)C1 (stereo not drawn) | - | - | . | - | - | -
CCCNC(=O)C1(C)CCN(C(=O)C2(c3ccc(Cl)cc3)CCCC2)C1 (stereo not drawn) | - | - | - | - | . | -
CC(=O)N1CC2(C1)[C@@H](c1ccc(-c3ccc(C#N)cc3)cc1)[C@H](CO)N2C(=O)C1CC1 | . | - | - | - | - | -
O=C1/C(=C/C=C/c2ccco2)SC(=S)N1NS(=O)(=O)c1ccccc1 | - | - | - | - | 43 | -
Cc1ccc(C23CC4CC(CC(C(N)=O)(C4)C2)C3)cc1 | - | -23 | . | - | - | -
COCCNC(=O)C[C@H]1C=C[C@H](NS(=O)(=O)c2ccc(C)cc2)[C@@H](CO)O1 | - | - | - | - | - | -
COc1ccc(S(=O)(=O)Nc2ccc3c(c2)C(=O)N([C@@H](C)CO)C[C@@H](C)[C@H](CN(C)C(=O)Nc2ccc(F)cc2)O3)cc1 | - | - | - | - | - | -
C[C@H]1CN([C@@H](C)CO)C(=O)c2cc(-c3ccccc3F)cnc2O[C@@H]1CN(C)C(=O)NC1CCCC1 | - | - | . | - | - | -
O=C(CCCN1C(=O)/C(=C\c2cccc(Br)c2)SC1=S)Nc1cccnc1 | 105.7 | - | . | - | - | -
O=C(C[C@@H]1C[C@@H]2c3cc(NC(=O)C4CCOCC4)ccc3O[C@@H]2[C@@H](CO)O1)NCc1ccccc1F | - | - | - | - | - | -
COc1ccc(NC(=O)N2CCCCN3[C@H](CO)[C@H](c4ccc(C#Cc5ccccc5)cc4)[C@H]3C2)cc1 | 82 | . | - | . | - | -
Cn1c(/C(C#N)=C/c2ccc(-c3ccc(S(N)(=O)=O)cc3)o2)nc2ccccc21 | 76 | . | - | - | . | .
COC(=O)[C@]12CCCCC=C1N(Cc1ccccc1)C(=O)[C@H](CC(=O)N1CCN(C(=O)c3ccco3)CC1)C2 | 81 | - | . | - | - | -
CCCNC(=O)N1CC2(C1)CN(C(=O)CC)[C@@H](CO)c1[nH]c3cc(OC)ccc3c12 | . | - | . | - | . | -
O=C(NN1C(=O)NC2(CCCCC2)C1=O)c1ccc(Cl)c(Cl)c1 | - | . | - | . | 16.9 | -
CCNC(=O)C[C@H]1C=C[C@H](NC(=O)NC2CCCCC2)[C@H](CO)O1 | - | - | - | - | - | -
O=C(N/N=C/C1CC=CCC1)c1ccccc1O (stereo not drawn) | . | . | - | . | . | .
CC1CCCN(c2nc(N(C)c3ccccc3)nc(N)c2[N+](=O)[O-])C1 (stereo not drawn) | - | -17 | . | - | - | -
Cc1cc(C)cc(NC(=O)CCc2c(C)nn(-c3ccc(N4CCCCC4)nn3)c2C)c1 | - | - | - | - | - | -
COc1cccc(NC(=O)C[C@@H]2CC[C@H]3[C@@H](COc4ccc(NC(=O)C5CCCC5)cc4C(=O)N3C)O2)c1 | . | - | . | . | . | .
C[C@H](CO)N1C[C@H](C)[C@H](CN(C)S(=O)(=O)c2ccc(Cl)cc2)Oc2ccc(NC(=O)Nc3ccc(F)cc3)cc2C1=O | - | - | - | - | 15.2 | -
C[C@@H]1CCCCO[C@@H](CN(C)C(=O)Nc2ccc3c(c2)OCO3)[C@@H](C)CN([C@@H](C)CO)C(=O)c2cc(NC(=O)NC3CCCCC3)ccc2O1 | . | - | - | - | - | -
CNC[C@@H]1Oc2ccc(NC(=O)Nc3ccccc3)cc2C(=O)N([C@H](C)CO)C[C@@H]1C | - | - | - | - | - | .
CCOc1ccccc1NC(=S)NNS(=O)(=O)c1c(C)cc(C)cc1C | - | -16 | . | - | - | -
C[C@@H]1CN([C@@H](C)CO)C(=O)Cc2cc(NC(=O)Cc3cn(C)c4ccccc34)ccc2O[C@@H]1CN(C)Cc1ccc(-c2ccccc2)cc1 | . | - | - | - | 15 | -
CN(C)CC(=O)Nc1ccc2c(c1)[C@@H]1C[C@H](CC(=O)N(C)C)O[C@@H](CO)[C@@H]1O2 | . | - | - | - | - | -
O=C(CCCN1C(=O)/C(=C/c2ccccc2OC(F)F)SC1=S)Nc1cccnc1 | 98.3 | - | - | - | . | -
COc1ccc(S(=O)(=O)Nc2ccc3c(c2)C(=O)N([C@H](C)CO)C[C@@H](C)[C@H](CN(C)C(=O)Nc2ccc(C(F)(F)F)cc2)OCCCC[C@@H](C)O3)cc1 | 61.9 | - | ? | - | - | -
Cc1cccc(S(=O)(=O)N2CCCCN3[C@@H](CO)[C@H](c4ccc(C#CC(C)C)cc4)[C@@H]3C2)c1 | - | -42 | - | - | - | -
COC(=O)C[C@@H]1CC[C@@H]2[C@H](COC[C@H](O)CN2C(=O)Nc2ccccc2OC)O1 | - | - | - | - | - | -

Screening data from PubChem BioAssay.
